Records with an inconclusive call do not appear. The source made the active and inactive calls. Calls follow the shape of the dose curve; as a rule, active = well fitted inhibition curve with a large enough effect; inconclusive = small, poorly fitted or top-dose-only effect; inactive = flat fitted curve, though single readings scatter.
What was measured:
Assay in all cases: Cytotoxic Profiling of Annotated Libraries Using Quantitative High-Throughput Screening (AID 1296008); also: nearly all actives have a fitted effect of over 60% in size
Settings in all cases: Five cell lines viability, CellTiter-Glo ATP luminescence, 48-72 h; max response: stronger effect = lower value
[1] = tested on: CRL-7250
Procedure, shortened: (§1)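 Compounds were pin-transferred onto cells and incubated 48 or 72 hr at 37 degree Celsius, 95% humidity. CellTiter-Glo was added, plates sat 10 min at room temperature, then ATP-coupled luminescence was imaged as the viability read-out.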

[2] = tested on: HEK293
Procedure, shortened: as §1

[3] = tested on: HaCat
Procedure, shortened: as §1

[4] = tested on: KB-3-1
Procedure, shortened: as §1

[5] = tested on: NIH3T3
Procedure, shortened: as §1

Measured: max response
% is scaled to controls: 0 for no effect and ±100 for the full control effect.

COc1cc(/C=C/C(=O)OCC2OC(OC3(CO)OC(CO)C(O)C3O)C(O)C(O)C2O)ccc1O (stereo not given)
inactive: [1] 0.86% | [2] 0.768% | [3] 2.88% | [4] | [5]

COC(=O)C1=CO[C@@H](O[C@@H]2O[C@H](CO)[C@@H](O)[C@H](O)[C@H]2O)[C@@H]2[C@@H](C)[C@@H](OC(=O)/C=C/c3ccccc3)[C@@H](O)[C@H]12
inactive: [1] -5.94% | [2] -9.01% | [3] -9.9% | [4] | [5]

C/C=C(\C)C(=O)OC1C(C)C2(O)C3C=C(C)C(=O)C3CC(CO)=CC2C2C(C)(C)C12OC(C)=O (stereo not given)
inactive: [1] -31.4% | [2] -25.8% | [3] 4.78% | [4] 2.42% | [5]

CC1(C)CC[C@]2(C(=O)O)CC[C@]3(C)C(=CCC4[C@@]5(C)CC[C@H](O[C@@H]6O[C@H](C(=O)O)[C@@H](O)[C@H](O)[C@H]6O)C(C)(C)C5CC[C@]43C)C2C1 (stereo not given in full)
inactive: [1] -10.5% | [2] -9.32% | [3] -12.1% | [4] 4.15% | [5]

COC(=O)c1cc(OC)cc(OC)c1C(=O)c1c(OC)cc2c(c1O)C1CCC(O)C(C)(O2)O1 (stereo not given)
inactive: [1] | [2] 0.585% | [3] | [4] | [5]

CC1=C(C)C(=O)OC(C(C)C2C(O)CC3C4C5OC5C5(O)CC(OC6OC(CO)C(OC7OC(C)C(O)C(O)C7O)C(O)C6O)CC(O)C5(C)C4CCC32C)C1 (stereo not given)
inactive: [1] -10% | [2] -3.17% | [3] | [4] 2.34% | [5] 0.724%

COC(=O)C(CC1(OC(=O)C(C)C)c2ccccc2N2C(=O)C(C)(C)N(O)C21)n1cnc2ccccc2c1=O (stereo not given)
inactive: [1] -11.1% | [2] -9.23% | [3] | [4] 5.72% | [5] -14.6%

O=C(OCC1OC(Oc2ccc(O)cc2COC(=O)C2(O)C(O)CCC(=O)C2OC(=O)C2C=CCC2)C(OC(=O)C2C=CCC2)C(O)C1O)C1C=CCC1 (stereo not given)
inactive: [1] -0.0328% | [2] -10.5% | [3] | [4] 6.15% | [5] 3.99%

CC[C@H](NC(=O)c1c(O)c(-c2ccccc2)nc2ccccc12)c1ccccc1
inactive: [1] | [2] -9.53% | [3] | [4] -1.35% | [5]

C/C=C(/C)C(=O)OC1C2OC2C2(CO2)C2C3OC(=O)C(C)C3CCC12C (stereo not given)
inactive: [1] -1.71% | [2] | [3] 3.73% | [4] 9.88% | [5] -1.74%

COc1cc(C(O)C2COC(c3ccc(OC4OC(CO)C(O)C(O)C4O)c(OC)c3)C2CO)ccc1O (stereo not given)
inactive: [1] -6.83% | [2] -1.12% | [3] | [4] 8.83% | [5] -19.8%

COc1cc(O)cc2c1C(=O)OC(C)C2 (stereo not given)
inactive: [1] 4.54% | [2] 4.69% | [3] | [4] 3.07% | [5] -0.229%

O=C(O)c1cc(O[C@@H]2O[C@H](CO)[C@@H](O)[C@H](O)[C@H]2O)ccc1O
inactive: [1] -1.11% | [2] -8.21% | [3] | [4] 1.47% | [5]

CC(=O)/C=C/C1(O)C(C)CC(O[C@@H]2O[C@H](CO)[C@@H](O)[C@H](O)[C@H]2O)CC1(C)C (stereo not given in full)
inactive: [1] | [2] 1.81% | [3] | [4] | [5] -2.62%

COc1ccnc2[nH]cc(C(=O)C(=O)N3CCN(C(=O)c4ccccc4)CC3C)c12 (stereo not given)
inactive: [1] 0.507% | [2] -0.0222% | [3] | [4] | [5] -4.76%

C/C=C(\C)C(=O)OC[C@H]1O[C@@H](O[C@H]2[C@@H](O[C@H]3O[C@H](COC(=O)/C(C)=C/C)[C@@H](O)[C@H](O)[C@H]3O[C@@H]3O[C@H](CO)[C@@H](O)[C@H](OC(=O)/C(C)=C/C)[C@H]3O)O[C@H](COC(=O)/C(C)=C/C)[C@@H](O)[C@@H]2O)[C@H](O)[C@@H](O)[C@@H]1O
inactive: [1] -2.42% | [2] -5.26% | [3] 2.69% | [4] | [5]

OC[C@H]1O[C@@H](Oc2cc(O)cc(-c3cc4ccc(O[C@@H]5O[C@H](CO)[C@@H](O)[C@H](O)[C@H]5O)cc4o3)c2)[C@H](O)[C@@H](O)[C@@H]1O
inactive: [1] -9.86% | [2] -2.42% | [3] | [4] 0.0792% | [5] -3.34%

CC(=O)OC12CC(C)C(OC(=O)c3ccccc3)C1/C=C(/C)C(OC(=O)c1ccccc1)CC(=O)C(C)(C)/C=C/C(C)C2=O (stereo not given)
inactive: [1] -26.4% | [2] -14.7% | [3] | [4] | [5] 1.94%

COc1cc(O[C@@H]2O[C@H](CO[C@H]3OC[C@](O)(CO)[C@H]3O)[C@@H](O)[C@H](O)[C@H]2O)cc(OC)c1O
inactive: [1] -3.27% | [2] 0.643% | [3] | [4] | [5] -4.07%
